Values joined by “and” are separate entries in the source; they are usually repeats but may differ in a detail not shown here. Equal values may be shown once. Active and inactive are the calls of the source. How the calls were made is not given here.
Tested on: Aerobactin synthetase IucA (Klebsiella pneumoniae hvKP1)
Assay: IucA enzyme inhibition, primary screen, biochemical, Spectrum library (AID 1346200);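 further: 100% = wells without compound and 0% = wells lacking enzyme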
Conditions: malachite green pyrophosphate, A620, at 8 µM, stronger effect = lower value

Compound | activity remaining
CC(=O)NCCCCCC(=O)O | 124% (inactive)
COc1ccc(C(=O)c2ccccc2)c(O)c1 | 116% (inactive)
Cc1cc(O)c(C=O)c2c1C(=O)Oc1c(COC(=O)/C=C/C(=O)O)c(O)c(C(=O)O)c(C)c1O2 | 93.9% (inactive)
CC1(C)CC[C@]2(C(=O)O)CC[C@]3(C)C(=CCC4[C@@]5(C)CC[C@H](O)C(C)(C)C5[C@H](O)C[C@]43C)C2C1 (stereo not given in full) | 76.1% (inactive)
CC1=CC2C(C(C)C)CCC(C)(O)C2CC1 (stereo not given) | 89.3% (inactive)
C[C@@H](N)CO | 106% (inactive)
CC(=O)Oc1cc(C)c2c(c1C=O)Oc1c(c(C)c(OC(C)=O)c3c1C(OC(C)=O)OC3=O)OC2=O (stereo not given) | 106% (inactive)
CC(=O)NCc1c(I)c(NC(C)=O)c(I)c(C(=O)O)c1I | 98.7% (inactive)
COc1ccc(/C=C/C(=O)c2ccc(O)cc2O)cc1OC | 93.4% (inactive)
C=C1C[C@]23C[C@@]1(O)CC[C@H]2[C@@]12C=C[C@H](O)C(C)(C(=O)O1)[C@H]2[C@@H]3C(=O)O | 121% (inactive)
CC1(C)OCC(C2OC(=O)C(O)=C2O)O1 (stereo not given) | 87.7% (inactive)
CC(C)=CCCC1(C)C=Cc2c(O)c3c(c(CC=C(C)C)c2O1)OC12C(=CCCC1C(C)(C)O[C@@]2(C/C=C(\C)C(=O)O)C(=O)O)C3=O (stereo not given in full) | 116% (inactive)
CC(C)(CO)C(O)C(=O)NCCCO (stereo not given) | 118% (inactive)
CO/N=C(/C(=O)NC1C(=O)N2C(C(=O)O)=C(COC(N)=O)CSC12)c1ccco1 (stereo not given) | 92.5% (inactive)
CC(=O)N[C@@H]1[C@@H](O)[C@H](O)[C@@H](CO)O[C@H]1O | 106% (inactive)
OC[C@H]1O[C@@H](Oc2ccc(O)cc2)[C@H](O)[C@@H](O)[C@@H]1O | 115% (inactive)
Cc1cc(C)cc(OCC2CNC(=O)O2)c1 (stereo not given) | 113% (inactive)
C[C@@H]1CC[C@@]2(OC1)O[C@H]1CC3C4CC[C@H]5C[C@@H](O)CC[C@]5(C)C4CC[C@]3(C)[C@H]1[C@@H]2C (stereo not given in full) | 101% (inactive)
CCCCOc1ccc(CC(=O)NO)cc1 | 80.8% (inactive)
COc1ccc2c(c1)[C@@]1(C)CCC(=O)C[C@@H]1CC2 | 118% (inactive)

Compound | activity remaining
CCc1nc(N)nc(N)c1-c1ccc(Cl)cc1 | 108% (inactive)
N[C@@H](Cc1cc(I)c(Oc2ccc(O)c(I)c2)c(I)c1)C(=O)O | 125% (inactive)
NC[C@H]1O[C@H](O[C@H]2[C@H](O)[C@@H](O[C@H]3O[C@H](CO)[C@@H](O)[C@H](N)[C@H]3O)[C@H](N)C[C@@H]2N)[C@H](N)C[C@@H]1O | 97% (inactive)
C=CC(N)CCC(=O)O (stereo not given) | 119% (inactive)
CC(=O)Oc1cccc(C(=O)O)c1OC(C)=O | 120% (inactive)
c1ccc(-c2ccc(C(c3ccccc3)n3ccnc3)cc2)cc1 (stereo not given) | 111% (inactive)
CCCCCC(=O)O[C@]1(C(C)=O)CCC2C3CCC4=CC(=O)CC[C@]4(C)C3CC[C@@]21C (stereo not given in full) | 109% (inactive)
CC(=O)[C@H]1CCC2C3CC=C4C[C@@H](O)CC[C@]4(C)C3CC[C@@]21C (stereo not given in full) | 99.4% (inactive)
CCN1C[C@]2(OC(=O)c3ccccc3NC(C)=O)CCC(OC)[C@]34C1[C@H](CC23)[C@@]1(O)CC(OC)[C@H]2CC4C1(O)[C@H]2OC (stereo not given in full) | 95.9% (inactive)
CCC(C)C(=O)OC1[C@@H]2CC3=C4CC(=O)O[C@@H](c5ccoc5)[C@]4(C)CCC3C(C)(C2=O)[C@@H](CC(=O)OC)C1(C)C (stereo not given in full) | 125% (inactive)
NC(N)=N/N=C\c1c(Cl)cccc1Cl | 97% (inactive)
O=c1cc(-c2ccccc2)oc2cc(O)cc(O)c12 | 118% (inactive) and 119% (inactive)
CC(=O)C1CCC2C3CC(=O)C4=CC(=O)CCC4(C)C3CCC12C (stereo not given) | 98.9% (inactive)
CCCCCCCCCCCCCCCCOP(=O)([O-])OCC[N+](C)(C)C | 128% (inactive)
CC1=C2C(O)C(=O)OC3CC4C(C)(C)C(=O)C=C[C@]4(C)C(CC1)[C@]23C (stereo not given in full) | 109% (inactive)
C1CNCCN1 | 120% (inactive)
Nc1ccc(S(=O)(=O)Nc2ccccn2)cc1 | 97.8% (inactive)
CCN(CC)CCOC(=O)C(Cc1cccc2ccccc12)CC1CCCO1 (stereo not given) | 99.1% (inactive)
O=C(CC(=O)c1ccccc1)c1ccccc1 | 101% (inactive)
O=c1c(O)c(-c2ccc(O)c(O)c2)oc2c(O[C@@H]3O[C@H](CO)[C@H](O)[C@@H](O)[C@H]3O)c(O)cc(O)c12 | 96.1% (inactive)

— PubChem BioAssay
